PubChem BioAssay (EPA / NIEHS)
Activity calls are given as the source filed them. Rule for the calls: active = hit-call score of the fitted dose curve at least 0.9, where 1 is the maximum; inactive = score below 0.9.

Legend:
Conditions in all cases: mRNA level, 48 h; actives raise or lower the signal
CYP4A11 (gene 1579) = assay: LTEA_HepaRG_CYP4A11: Life Technologies and Expression Analysis (LTEA) Assay for CYP4A11 using HepaRG (AID 2283486)
In short: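 Differentiated HepaRG cells, 48 h after plating, exposed in duplicate for 48 h to 8 half-log concentrations up to 100 uM in 0.5% DMSO in serum-free induction medium. CYP4A11 mRNA measured by TaqMan qRT-PCR, normalized to ACTB, GAPDH and POLR2A.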

[1] = read-out: Cytochrome P450 3A4 (Homo sapiens) (UniProt P08684); assay: LTEA_HepaRG_CYP3A4: Life Technologies and Expression Analysis (LTEA) Assay for CYP3A4 using HepaRG (AID 2283487)
In short: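 Differentiated HepaRG cells, plated 48 h, then dosed 48 h in serum-free induction medium with 0.5% DMSO, 8 half-log concentrations up to 100 uM, duplicate. CYP3A4 mRNA by qRT-PCR, normalized to ACTB/GAPDH/POLR2A; bidirectional fit versus DMSO.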

[2] = read-out: DNA damage-inducible transcript 3 (DDIT3), DDIT3 (gene 1649); assay: LTEA_HepaRG_DDIT3: Life Technologies and Expression Analysis (LTEA) Assay for DNA damage-inducible transcript 3 (DDIT3) using HepaRG (AID 2283488)
In short: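 Eight-point concentration-response (100 uM highest, half-log dilutions) in HepaRG, 48 h, duplicate wells. Endpoint: qRT-PCR mRNA, normalized (ACTB, GAPDH, POLR2A), bidirectional fitting with DMSO as baseline.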

[3] = read-out: Pro-epidermal growth factor (Homo sapiens) (UniProt P01133); assay: LTEA_HepaRG_EGF: Life Technologies and Expression Analysis (LTEA) Assay for Epidermal growth factor (EGF) using HepaRG (AID 2283489)
In short: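 HepaRG cells (~100,000/well, 48 h pre-culture) exposed in duplicate for 48 h in serum-free induction medium to 8 half-log concentrations up to 100 uM in 0.5% DMSO. EGF mRNA by qRT-PCR, normalized to ACTB/GAPDH/POLR2A; bidirectional fit versus DMSO.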

[4] = read-out: Early growth response protein 1 (EGR1) transcription factor, EGR1 (gene 1958); assay: LTEA_HepaRG_EGR1: Life Technologies and Expression Analysis (LTEA) Assay for Early growth response protein 1 (EGR1) transcription factor using HepaRG (AID 2283490)
In short: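 EGR1 expression change in human HepaRG after 48 h chemical exposure, assessed by housekeeping-normalized qRT-PCR; concentration-response up to 100 uM, fitted in both directions against DMSO controls.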

[5] = read-out: Ezrin (EZR), EZR (gene 7430); assay: LTEA_HepaRG_EZR: Life Technologies and Expression Analysis (LTEA) Assay for Ezrin (EZR) using HepaRG (AID 2283491)
In short: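 EZR transcript levels came from Fluidigm qRT-PCR and were normalized to three housekeeping genes after 48 h chemical exposure of HepaRG cells. Dosing used an 8-point half-log series with a 100 uM top concentration in 0.5% DMSO, tested in duplicate; both directions were fitted versus vehicle.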

[6] = read-out: Cytochrome P450 3A7 (Homo sapiens) (UniProt P24462); assay: LTEA_HepaRG_CYP3A7: Life Technologies and Expression Analysis (LTEA) Assay for CYP3A7 using HepaRG (AID 2283492)
In short: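 Differentiated HepaRG cells in serum-free induction medium exposed 48 h in duplicate to 8-point half-log series from 100 uM top in 0.5% DMSO. CYP3A7 mRNA by qRT-PCR, normalized to ACTB/GAPDH/POLR2A, bidirectional fit versus DMSO.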

CYP3A5 (gene 1577) = assay: LTEA_HepaRG_CYP3A5: Life Technologies and Expression Analysis (LTEA) Assay for CYP3A5 using HepaRG (AID 2283493)
In short: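 Readout was CYP3A5 mRNA by qRT-PCR. HepaRG cultures were exposed for 48 h in serum-free induction medium to chemicals at up to 100 uM, and responses were fitted in both directions relative to DMSO vehicle.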

[7] = read-out: Fatty Acid-Binding Protein 1 (FABP1), FABP1 (gene 2168); assay: LTEA_HepaRG_FABP1: Life Technologies and Expression Analysis (LTEA) Assay for Fatty Acid-Binding Protein 1 (FABP1) using HepaRG (AID 2283494)
In short: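 Values reflect bidirectional concentration-response fitting of FABP1 mRNA change against 0.5% DMSO controls. Human HepaRG cultures received eight half-log doses (top 100 uM) for 48 h; expression quantified by TaqMan qRT-PCR with housekeeping-gene normalization.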

[8] = read-out: Cytochrome P450 4A22 (Homo sapiens) (UniProt Q5TCH4); assay: LTEA_HepaRG_CYP4A22: Life Technologies and Expression Analysis (LTEA) Assay for Cytochrome P450 4A22 (CYP4A22) using HepaRG (AID 2283495)
In short: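 Differentiated HepaRG cells in serum-free induction medium exposed 48 h in duplicate to eight half-log concentrations up to 100 uM in 0.5% DMSO. CYP4A22 mRNA quantified by TaqMan qRT-PCR, normalized to ACTB, GAPDH and POLR2A; bidirectional fit versus DMSO.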

[9] = read-out: Cytochrome P450 7A1 (Homo sapiens) (UniProt P22680); assay: LTEA_HepaRG_CYP7A1: Life Technologies and Expression Analysis (LTEA) Assay for Cytochrome P450 7A1 (CYP7A1) using HepaRG (AID 2283496)
In short: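 Using 0.5% DMSO as vehicle and baseline, chemicals were tested in duplicate over an 8-point range from 100 uM on HepaRG cells for 48 h; qRT-PCR signals were normalised to ACTB, GAPDH and POLR2A.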

[10] = read-out: Glutathione S-Transferase (GSTA2), GSTA2 (gene 2939); assay: LTEA_HepaRG_GSTA2: Life Technologies and Expression Analysis (LTEA) Assay for Glutathione S-Transferase (GSTA2) using HepaRG (AID 2283497)
In short: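 Oxidative-stress marker GSTA2 is quantified by TaqMan qRT-PCR in HepaRG cultures treated 48 h across an eight-point range to 100 uM. Expression is normalized to endogenous controls and compared with 0.5% DMSO vehicle.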

[11] = read-out: Glutamate-cysteine ligase catalytic (GCLC), GCLC (gene 2729); assay: LTEA_HepaRG_GCLC: Life Technologies and Expression Analysis (LTEA) Assay for Glutamate-cysteine ligase catalytic (GCLC) using HepaRG (AID 2283498)
In short: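 Oxidative-stress marker GCLC is measured as mRNA change in human HepaRG liver cells after 48 h chemical treatment in 0.5% DMSO, eight concentrations from 100 uM. Activity is fitted bidirectionally against vehicle.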

[12] = read-out: growth arrest and DNA damage 45 (GADD45G), GADD45G (gene 10912); assay: LTEA_HepaRG_GADD45G: Life Technologies and Expression Analysis (LTEA) Assay for growth arrest and DNA damage 45 (GADD45G) using HepaRG (AID 2283499)
In short: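 Differentiated human HepaRG cells, 48 h post-plating, exposed 48 h in serum-free induction medium to 8 half-log concentrations (top 100 uM, 0.5% DMSO) in duplicate. GADD45G mRNA measured by Fluidigm TaqMan qRT-PCR, normalized to ACTB, GAPDH, POLR2A; bidirectional fit versus DMSO.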

[13] = read-out: Glutamate-cysteine ligase regulatory (GCLM), GCLM (gene 2730); assay: LTEA_HepaRG_GCLM: Life Technologies and Expression Analysis (LTEA) Assay for Glutamate-cysteine ligase regulatory (GCLM) using HepaRG (AID 2283500)
In short: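 In this multiplexed HepaRG gene-expression assay, GCLM mRNA change after 48 h treatment (8 concentrations, max 100 uM) was scored against DMSO by bidirectional curve fitting.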

[14] = read-out: Glutathione S-transferase M3 (GSTM3), GSTM3 (gene 2947); assay: LTEA_HepaRG_GSTM3: Life Technologies and Expression Analysis (LTEA) Assay for Glutathione S-transferase M3 (GSTM3) using HepaRG (AID 2283501)
In short: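 Differentiated human HepaRG cells were exposed in duplicate for 48 h in serum-free induction medium, 8 points from 100 uM top in half-log steps, 0.5% DMSO. GSTM3 mRNA was measured by TaqMan qRT-PCR, normalized to ACTB, GAPDH and POLR2A; bidirectional fit versus DMSO.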

[15] = read-out: Heat shock 70 kDa protein 1 (HSPA1A), gene 3303; assay: LTEA_HepaRG_HSPA1A: Life Technologies and Expression Analysis (LTEA) Assay for Heat shock 70 kDa protein 1 (HSPA1A) using HepaRG (AID 2283502)
In short: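 An oxidative-stress marker readout: HepaRG cells treated 48 h in duplicate with an eight-point series (highest 100 uM) had HSPA1A mRNA quantified by TaqMan qRT-PCR. Activity was fitted in both directions using 0.5% DMSO as baseline.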

[16] = read-out: Hypoxia-inducible factor 1-alpha (Homo sapiens) (UniProt Q16665); assay: LTEA_HepaRG_HIF1A: Life Technologies and Expression Analysis (LTEA) Assay for Hypoxia-inducible factor 1 (HIF1A) Trancription factor using HepaRG (AID 2283503);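 note: HIF1A transcript by TaqMan qRT-PCR normalized to ACTB GAPDH and POLR2A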
In short: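 Gain- or loss-of-signal HIF1A mRNA changes are fitted against a DMSO baseline. HepaRG cultures receive eight concentrations, highest 100 uM, for 48 h in serum-free induction medium with 0.5% DMSO.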

[17] = read-out: 3-Hydroxy-3-Methylglutaryl-CoA Synthase 2 (HMGCS2), HMGCS2 (gene 3158); assay: LTEA_HepaRG_HMGCS2: Life Technologies and Expression Analysis (LTEA) Assay for 3-Hydroxy-3-Methylglutaryl-CoA Synthase 2 (HMGCS2) using HepaRG (AID 2283504)
In short: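 Human HepaRG cells in serum-free induction medium were exposed in duplicate for 48 h to 8-point half-log series from 100 uM top in 0.5% DMSO. HMGCS2 mRNA measured by TaqMan qRT-PCR, normalised to ACTB, GAPDH, POLR2A; bidirectional fit versus DMSO.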

Sequence of Hypoxia-inducible factor 1-alpha (Homo sapiens) (Q16665 whole entry, looked up): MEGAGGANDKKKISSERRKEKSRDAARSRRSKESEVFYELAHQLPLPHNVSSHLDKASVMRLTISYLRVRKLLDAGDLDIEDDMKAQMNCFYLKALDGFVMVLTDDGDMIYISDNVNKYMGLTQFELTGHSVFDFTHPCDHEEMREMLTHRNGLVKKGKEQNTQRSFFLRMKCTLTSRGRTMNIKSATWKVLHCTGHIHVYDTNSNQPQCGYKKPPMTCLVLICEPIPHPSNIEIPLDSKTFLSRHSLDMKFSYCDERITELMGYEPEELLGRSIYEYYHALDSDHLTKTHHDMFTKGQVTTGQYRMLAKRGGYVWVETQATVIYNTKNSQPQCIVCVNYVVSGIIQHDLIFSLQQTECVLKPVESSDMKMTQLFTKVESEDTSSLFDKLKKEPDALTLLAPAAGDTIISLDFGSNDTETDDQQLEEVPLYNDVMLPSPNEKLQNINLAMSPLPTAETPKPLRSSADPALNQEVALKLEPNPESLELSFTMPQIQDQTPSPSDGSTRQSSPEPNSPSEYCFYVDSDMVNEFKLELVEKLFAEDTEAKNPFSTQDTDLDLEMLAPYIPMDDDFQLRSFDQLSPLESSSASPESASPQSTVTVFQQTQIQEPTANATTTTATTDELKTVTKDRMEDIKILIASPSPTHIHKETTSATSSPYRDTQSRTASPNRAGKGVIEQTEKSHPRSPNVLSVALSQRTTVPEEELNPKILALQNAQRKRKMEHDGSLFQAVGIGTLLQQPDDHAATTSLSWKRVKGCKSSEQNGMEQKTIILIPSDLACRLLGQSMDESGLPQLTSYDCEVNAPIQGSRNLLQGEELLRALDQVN
Sequence of Cytochrome P450 3A7 (Homo sapiens) (P24462 whole entry, looked up): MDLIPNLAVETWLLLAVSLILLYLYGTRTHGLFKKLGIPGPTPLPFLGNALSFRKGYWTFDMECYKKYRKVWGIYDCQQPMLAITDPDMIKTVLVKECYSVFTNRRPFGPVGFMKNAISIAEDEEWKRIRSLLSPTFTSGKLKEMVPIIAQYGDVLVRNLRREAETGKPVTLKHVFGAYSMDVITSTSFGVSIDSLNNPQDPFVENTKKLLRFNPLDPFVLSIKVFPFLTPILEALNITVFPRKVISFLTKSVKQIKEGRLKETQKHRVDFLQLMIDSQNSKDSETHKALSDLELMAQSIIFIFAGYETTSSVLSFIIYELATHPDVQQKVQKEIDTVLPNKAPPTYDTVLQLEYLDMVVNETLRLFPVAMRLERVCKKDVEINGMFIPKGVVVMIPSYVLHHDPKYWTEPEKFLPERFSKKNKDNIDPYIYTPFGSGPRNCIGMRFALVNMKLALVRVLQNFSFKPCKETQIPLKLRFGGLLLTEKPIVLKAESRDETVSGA
Sequence of Cytochrome P450 3A4 (Homo sapiens) (P08684 whole entry, looked up): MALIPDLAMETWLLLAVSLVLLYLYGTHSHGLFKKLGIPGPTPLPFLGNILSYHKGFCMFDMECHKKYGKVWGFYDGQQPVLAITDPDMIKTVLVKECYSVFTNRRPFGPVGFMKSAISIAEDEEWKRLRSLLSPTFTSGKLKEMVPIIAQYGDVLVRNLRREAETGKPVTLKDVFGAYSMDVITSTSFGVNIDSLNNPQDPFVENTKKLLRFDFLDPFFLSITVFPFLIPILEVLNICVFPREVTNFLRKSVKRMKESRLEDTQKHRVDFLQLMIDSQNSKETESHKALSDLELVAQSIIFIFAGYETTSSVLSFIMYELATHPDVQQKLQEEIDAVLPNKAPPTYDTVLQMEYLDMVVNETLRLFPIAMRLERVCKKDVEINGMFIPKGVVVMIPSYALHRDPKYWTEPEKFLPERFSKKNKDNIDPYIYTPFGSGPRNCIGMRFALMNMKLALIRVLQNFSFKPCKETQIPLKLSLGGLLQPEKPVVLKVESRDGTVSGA

O=C(O)C1(C(=O)Nc2ccc(Cl)cc2Cl)CC1
AC50 (CYP4A11 (gene 1579)): 84.8 µM (active)
AC50 [1]: 75.4 µM (active)
outcome [2]: inactive
AC50 [3]: 31.6 µM (active)
AC50 [4]: 50 µM (active)
outcome [5]: inactive
AC50 [6]: 91 µM (active)
outcome (CYP3A5 (gene 1577)): inactive
AC50 [7]: 77.5 µM (active)
AC50 [8]: 80.7 µM (active)
AC50 [9]: 77.8 µM (active)
AC50 [10]: 48.8 µM (active)
AC50 [11]: 50 µM (active)
AC50 [12]: 90.1 µM (active)
outcome [13]: inactive
outcome [14]: inactive
outcome [15]: inactive
AC50 [16]: 50 µM (active)
AC50 [17]: 81 µM (active)

CCCCOC(=O)C(C)Oc1ccc(Oc2ccc(C(F)(F)F)cn2)cc1 (configuration not stated)
outcome (CYP4A11 (gene 1579)): inactive
outcome [1]: inactive
outcome [2]: inactive
outcome [3]: inactive
outcome [4]: inactive
outcome [5]: inactive
outcome [6]: inactive
outcome (CYP3A5 (gene 1577)): inactive
outcome [7]: inactive
outcome [8]: inactive
outcome [9]: inactive
outcome [10]: inactive
outcome [11]: inactive
outcome [12]: inactive
outcome [13]: inactive
outcome [14]: inactive
outcome [15]: inactive
outcome [16]: inactive
outcome [17]: inactive

CN(C)C(=O)Nc1ccc(Cl)c(Cl)c1
outcome (CYP4A11 (gene 1579)): inactive
outcome [1]: inactive
outcome [2]: inactive
outcome [3]: inactive
outcome [4]: inactive
outcome [5]: inactive
outcome [6]: inactive
outcome (CYP3A5 (gene 1577)): inactive
AC50 [7]: 50 µM (active)
outcome [8]: inactive
AC50 [9]: 6.86 µM (active)
AC50 [10]: 50 µM (active)
AC50 [11]: 35.8 µM (active)
outcome [12]: inactive
AC50 [13]: 50 µM (active)
outcome [14]: inactive
outcome [15]: inactive
outcome [16]: inactive
outcome [17]: inactive
